# Mot1-301 SUMO: blocks SUMOylation pathway, rescuing yeast Mot1-301 growth; S. cerevisiae Mot1-301 growth rescue, ATP luminescence, 38.5C; percent above DMSO median, 100 means doubled; growth rescue, % at 18.8 µM; 320,000 tested, 1% active;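 active = every valid replicate shows activation above 250% relative to neutral control wells; inactive = the rest, any valid replicate at or below 250%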;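 note: OY570 slx delta 5 strain wells were the positive control but not used for scaling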
# AHR activator: activators of human aryl hydrocarbon receptor; AHR-responsive luciferase reporter cells, luminescence; activation, % at 5 µM; P35869; 320,000 tested, 2.5% active; in the data active = activation above about 47%;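 note: 0% = vehicle wells and 100% = reference agonist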
# Bfl-1 A1 inh: inhibitors of the anti-apoptotic protein A1, read as caspase activation | AID 2462 | caspase activation, % (test concentration not listed) | MEF A1-2A-BIM cells, Caspase-Glo 3/7 luminescence, 3 h; percent of clofoctol response, vehicle zero | 330,000 tested, 0.066% active;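 active = over half of replicate activation scores above 10%, or exactly half above 10 with the replicate mean above 10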
# Efflux pump mplx: inhibitors of Candida antifungal efflux pumps expressed in yeast; inhibition, % at 10 µM; 330,000 tested, 0.44% active; AID 485275; S. cerevisiae Candida pump triplex, Nile Red efflux;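 active = plate passing quality check with inhibition over a set limit, or well fluorescence over plate mean plus 4 SD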;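 note: Nile Red retained in pooled yeast measured as flow cytometry median fluorescence; 0% = buffer negative control and 100% = Enniatin B positive control; higher means more Nile Red kept so more efflux inhibition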
# VLA-4 inh: inhibition in a human VLA-4 binding assay; 330,000 tested, 0.2% active; P13612; VLA-4 expressing cells, ligand binding flow cytometry; inhibition, % (about 7 µM as worked out from the volumes in the protocol); AID 2557; in the data active = inhibition above about 50%
# ALR inh: human ALR oxidase inhibition via reduced H2O2 | 290,000 tested, 3.8% active | inhibition, % (concentration not given with the values) | AID 485317 | purified ALR, DTT oxidation, H2O2 HRP-luminol luminescence;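 active = mean replicate inhibition above about 79%, with every replicate also reaching it, limit read from the data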
# Target sequence (P55789 whole entry, looked up): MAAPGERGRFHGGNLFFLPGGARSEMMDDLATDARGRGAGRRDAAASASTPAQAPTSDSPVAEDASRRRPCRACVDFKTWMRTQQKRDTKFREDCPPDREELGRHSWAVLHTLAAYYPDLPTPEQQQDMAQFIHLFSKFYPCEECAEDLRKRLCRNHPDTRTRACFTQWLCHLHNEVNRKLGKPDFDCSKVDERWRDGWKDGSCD
# Yeast cmpd fluor: counter-screen for efflux pump inhibitors: compound fluorescence. AID 588517. S. cerevisiae AD/pABC3, flow cytometry. fluorescence ratio to DMSO, % at 10 µM. shares compounds with Efflux pump mplx. 1,700 tested, 4% active;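 active = fluorescence ratio to DMSO above its plate's cutoff, the plate mean ratio plus 5 SD, cut at about 210% in these data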;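 note: unstained yeast with no Nile Red so the signal is compound autofluorescence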
# CaMdr1 efflux inh: inhibitors of Candida albicans Mdr1 efflux pump; inhibition, % at 10 µM; S. cerevisiae AD/CaMDR1, Nile Red efflux, flow cytometry; 1,700 tested, 1% active; shares compounds with Efflux pump mplx; in the data active = inhibition above about 26%;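 note: 0% = DMSO vehicle and 100% = reference inhibitor; higher means more Nile Red retained so more efflux inhibition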
# CaCdr2 efflux inh: inhibitors of Candida albicans Cdr2 efflux pump; Nile Red retention ratio vs DMSO, % at 10 µM; shares compounds with Efflux pump mplx; 1,700 tested, 4% active; AID 588520; S. cerevisiae AD/CaCDR2, Nile Red retention, flow cytometry; in the data active = Nile Red retention ratio vs DMSO above about 190%;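 note: higher ratio means more blocking of Cdr2 efflux of the dye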
# CaCdr1 efflux inh: Candida Cdr1 efflux pump inhibition; inhibition, % at 10 µM; AID 588522; 1,700 tested, 1% active; shares compounds with Efflux pump mplx; S. cerevisiae AD/CaCDR1, Nile Red efflux, flow cytometry;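 active = inhibition above the screen-wide mean plus twice its standard deviation, cut at about 32% in these data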
# * marks the source's active call; other numbers are inactive results; i = inactive; · = no result shown. An excerpt weighted towards active compounds, which were near 7.2% of everything screened.
SMILES,Mot1-301 SUMO,AHR activator,Bfl-1 A1 inh,Efflux pump mplx,VLA-4 inh,ALR inh,Yeast cmpd fluor,CaMdr1 efflux inh,CaCdr2 efflux inh,CaCdr1 efflux inh
Cc1ccc2nc(NC(=O)CSc3nc4ccccc4o3)sc2c1,58.8,9.5,-0.8,0.6*,-4.7,-26.0,153.8,0.9,127.2,-0.1
CCOC(=O)c1ccc(NC(=O)C(=O)NCC2CCCO2)cc1 (centres undefined),-4.9,5.1,0.1,0.0,5.8,·,·,·,·,·
COC(=O)c1ccccc1NC1OC(=O)c2ccccc21 (centres undefined),18.5,0.7,-0.5,90.9*,-7.6,10.8,101.4,-0.2,93.5,-0.1
COc1cc(/C=N/NS(=O)(=O)c2ccc3ccccc3c2)ccc1OCc1ccc(C(=O)O)cc1,20.6,-5.0,-6.5,-0.1,6.9,·,·,·,·,·
COC(=O)/C(C#N)=C/c1cc(C)sc1C,0.9,-1.5,-0.3,0.0,4.4,-1.0,·,·,·,·
CN1/C(=C\C=C2/SC(=S)NC2=O)C(C)(C)c2ccccc21,14.3,-2.3,-1.0,0.8*,i,58.5,169.7,1.7,188.0,0.6
COc1ccc(S(=O)(=O)N2CCOC2CNC(=O)C(=O)NCc2ccc3c(c2)OCO3)cc1OC (centres undefined),14.4,3.0,1.1,-0.1,4.8,-3.2,107.8,-0.1,99.7,-0.2
Cc1sc(NC(=S)NC(=O)c2cccs2)nc1-c1ccc(C(C)C)cc1,25.9,-0.3,1.4,0.9*,4.2,6.0,103.0,-0.3,93.5,-0.1
CC(NC(=O)CCNS(=O)(=O)c1cccc2nonc12)c1ccccc1 (centres undefined),9.7,-0.1,1.4,0.1,-3.5,·,·,·,·,·
FC(F)(Cl)c1nnc2ccc(Sc3ccccn3)nn12,·,2.7,0.8,-0.1,-39.0,-10.7,·,·,·,·
CC(C)OC(=O)c1ccc(COC(=O)c2cccc(-c3nnc(-c4ccccc4)o3)c2)cc1,-10.4,7.6,0.5,7.6*,-8.7,-5.2,111.5,-0.3,101.5,0.1
Cc1ccc(F)cc1NC(=O)CSc1n[nH]c(N)n1,13.3,-0.9,-0.5,0.3,-3.5,-7.2,·,·,·,·
OCCN1CCN(CC/C=C2/c3ccccc3Sc3ccc(C(F)(F)F)cc32)CC1,3.5,-1.0,-0.1,0.0,7.1,-16.2,110.0,-0.1,112.3,-0.1
CN(CC(=O)NCc1ccccc1Cl)S(=O)(=O)c1cccs1,1.9,-0.8,0.0,-0.1,-5.4,-11.0,·,·,·,·
CCOc1ccccc1N(CC(=O)NCC1CCCO1)C(=O)CNS(=O)(=O)c1ccccc1 (centres undefined),4.7,2.5,-0.4,0.2,5.9,7.6,·,·,·,·
O=C(CNC(=O)C1COc2ccccc2O1)N/N=C\c1cccc(O)c1 (centres undefined),-7.0,5.3,-0.5,7.6*,11.1,28.4,88.5,-0.4,87.3,-0.1
CN(Cc1nc(C(c2ccccc2)c2ccccc2)no1)CC1COCCO1 (centres undefined),27.6,1.0,0.6,0.0,23.9,-3.8,·,·,·,·
Cc1cccc(NS(=O)(=O)c2ccc(C3CCCCC3)cc2)n1,3.5,0.6,0.9,8.2*,23.8,4.4,99.0,-0.1,102.9,0.0
Nc1ccc(OCCc2ccccc2)cc1,-9.9,3.1,-0.5,-0.4,9.8,31.0,·,·,·,·
Cc1cc(C)cc(NC(=O)c2ccc(NC3=NC4CS(=O)(=O)CC4S3)cc2)c1 (centres undefined),-13.7,6.1,0.4,0.9*,20.4,-14.3,83.3,-0.2,95.4,-0.3
O=C(Nc1cccc(F)c1)C1C2C=CC3(CN(CCCN4CCOCC4)C(=O)C13)O2 (centres undefined),6.2,-2.0,·,-0.1,24.0,-19.2,·,·,·,·
O=C(N1CCOCC1)N1CCN(S(=O)(=O)c2cccc([N+](=O)[O-])c2)CC1,-11.4,0.6,0.9,1.8*,0.0,-5.3,104.5,0.2,96.3,0.0
O=C(CNCc1ccc(Cl)cc1)N1CCc2ccccc2C1,5.5,-0.2,-0.2,0.0,-7.5,·,·,·,·,·
Cc1cc(C)c(C)c(OCC(=O)N2CCCCCC2)c1,-13.9,4.5,0.1,0.0,5.2,15.6,·,·,·,·
O=C1CN(C(=O)COC(=O)c2cccc(OCc3ccccc3)c2)c2ccccc2N1,-3.2,23.1,-6.5,0.1,9.1,-1.7,·,·,·,·
SMILES,Mot1-301 SUMO,AHR activator,Bfl-1 A1 inh,Efflux pump mplx,VLA-4 inh,ALR inh,Yeast cmpd fluor,CaMdr1 efflux inh,CaCdr2 efflux inh,CaCdr1 efflux inh
COc1ccc2c(c1OC)C(=O)OC2Nc1nc(-c2cc3ccccc3oc2=O)cs1 (centres undefined),·,-5.9,-8.0,-0.1,9.5,·,·,·,·,·
Nc1nnc(SCC(=O)NNC(=O)c2ccc(Cl)cc2)s1,0.5,1.2,0.4,93.4*,-10.6,6.4,80.1,0.0,93.2,-0.2
Cc1ccccc1C(C(=O)NC1CCCCC1)N(C(=O)CNC(=O)c1ccco1)c1cccnc1 (centres undefined),-12.1,-0.4,-0.2,0.1,1.8,24.6,·,·,·,·
COc1ccc(-n2c(SCC(=O)Nc3ncc(Cl)cc3Cl)nc3ccccc32)cc1,4.8,6.6,-0.6,0.8*,-13.6,-6.1,97.6,-0.1,107.2,-0.1
Cc1cc(C(=O)O)n(C(C)(C)C)n1,12.2,1.8,0.2,2.0*,-45.9,0.5,95.3,-0.3,95.1,-0.3
Cc1nn(CC(=O)NCCN2CCOCC2)c(=O)c2cc3sccc3n12,195.3,0.8,2.5,0.0,1.4,-10.6,·,·,·,·
CC1CCN(CC(=O)Nc2nc(-c3ccccc3)cs2)CC1,-2.5,13.1,2.9,0.2,1.1,-5.2,·,·,·,·
CCOc1ccc(-c2cc(C(=O)N/N=C(\C)c3cccnc3)c3ccccc3n2)c(OCC)c1,0.1,·,1.2,0.0,-18.8,-17.0,·,·,·,·
O=C(NC(=S)Nc1ccc2[nH]c(=O)[nH]c2c1)c1ccccc1Cl,-1.0,-0.2,2.5,6.2*,-19.5,·,92.1,-0.1,105.1,0.0
CCCS(=O)(=O)c1nc(S(=O)(=O)c2ccc(C)cc2)c(NCc2ccco2)s1,-6.1,1.9,0.0,10.2*,6.1,-8.6,98.2,-0.1,87.3,-0.1
O=C(O)c1ccccc1Nc1cc(Cl)c2nonc2c1[N+](=O)[O-],9.7,2.1,1.9,0.1,7.6,54.6,·,·,·,·
CC(C)[C@@H](C(=O)OCC(=O)Nc1ccc2c(c1)OCO2)N1C(=O)c2ccccc2C1=O,-3.0,9.3,-0.4,0.0,7.5,-21.7,·,·,·,·
O=C(NC1CCCCC1)c1cc(S(=O)(=O)N2CCOCC2)ccc1Cl,-8.8,-0.1,0.0,1.6,7.3,27.0,·,·,·,·
